{"source": "PubChem BioAssay AID1030", "about": "(National Center for Advancing Translational Sciences (NCATS), 2008)", "note": "The campaign covered roughly 220,000 compounds. About 16,000 (7.3%) were called active. A call without a number means that no potency is given here. Inconclusive results (about 25%) are left out. Calls follow the shape of the dose curve; as a rule, active = well fitted inhibition curve with a large enough effect (not every such curve was filed as active); inconclusive = small, poorly fitted or top-dose-only effect, or another doubt; inactive = no such curve, though single readings can be large or run the other way. For the sample, actives were picked, then their nearest neighbours and some compounds at random. Potency is read from the fitted curve at half-maximal effect.", "data": [{"target": "Aldehyde dehydrogenase 1A1 (Homo sapiens) (UniProt P00352)", "sequence (P00352 whole entry, looked up)": "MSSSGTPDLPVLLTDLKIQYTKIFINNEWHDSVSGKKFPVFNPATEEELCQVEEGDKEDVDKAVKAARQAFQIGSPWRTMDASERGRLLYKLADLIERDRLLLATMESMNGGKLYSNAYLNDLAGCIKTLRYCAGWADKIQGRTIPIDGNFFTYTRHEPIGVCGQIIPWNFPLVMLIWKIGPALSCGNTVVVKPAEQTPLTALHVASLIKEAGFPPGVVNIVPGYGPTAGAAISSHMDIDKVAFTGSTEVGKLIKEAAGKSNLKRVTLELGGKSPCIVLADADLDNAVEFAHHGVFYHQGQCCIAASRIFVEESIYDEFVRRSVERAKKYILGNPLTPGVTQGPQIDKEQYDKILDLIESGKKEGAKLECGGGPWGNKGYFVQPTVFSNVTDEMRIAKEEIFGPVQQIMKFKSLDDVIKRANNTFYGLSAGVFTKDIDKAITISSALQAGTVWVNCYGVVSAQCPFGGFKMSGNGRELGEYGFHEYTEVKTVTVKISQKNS", "test": "qHTS Assay for Inhibitors of Aldehyde Dehydrogenase 1 (ALDH1A1)", "conditions": "Purified ALDH1A1, NADH fluorescence, propionaldehyde substrate; series mostly up to 75.3 µM", "values": [{"smiles": "COc1ccc(/C(O)=C2/C(=O)C(=O)N(CC3CCCO3)C2c2ccc(OC)c(OC)c2)cc1", "note": "(stereo unspecified)", "Potency": "inactive"}, {"smiles": "O=C(CN1C(=O)CCC1=O)Nc1ccc(S(=O)(=O)N2CCOCC2)cc1", "Potency": "inactive"}, {"smiles": "Cc1ccc(C(=O)NC(=S)NCc2cccnc2)cc1", "Potency": "inactive"}, {"smiles": "COCCn1c(CN2CCC(Cc3ccccc3)CC2)nc2c1c(=O)n(C)c(=O)n2C", "Potency": "inactive"}, {"smiles": "COc1ccc(N2CCN(C(C)=C3C(=O)c4ccccc4C3=O)CC2)cc1", "Potency": "inactive"}, {"smiles": "COc1ccc(CCNC(=O)COC(=O)Cc2cc(OC)c(OC)c(OC)c2)cc1", "Potency": "inactive"}, {"smiles": "COc1ccc(C(CCN(Cc2ccc(OC)c(OC)c2)C(=O)CCl)c2ccccc2)cc1", "note": "(stereo unspecified)", "Potency": "3.55 µM (active)"}, {"smiles": "COc1ccc(NC(=O)c2sc(N)nc2-c2ccccc2)cc1", "Potency": "inactive"}, {"smiles": "CCn1cc(CN2CCCC(CNS(=O)(=O)Cc3ccccc3)C2)cn1", "note": "(stereo unspecified)", "Potency": "inactive"}, {"smiles": "COc1ccc(C(=O)COC(=O)c2ccc3ccccc3n2)cc1", "Potency": "17.8 µM (active)"}, {"smiles": "CCC(=O)N1CCC(C(N)=O)(N2CCCCC2)CC1", "Potency": "inactive"}, {"smiles": "Cc1cccc(OCc2ccc(C(=O)Nc3ccc(F)cc3)cc2)c1", "Potency": "inactive"}, {"smiles": "C/C(=N\\NC(=O)c1ccc(CSc2nc(C)cc(C)n2)cc1)C1CCCCC1", "Potency": "3.55 µM (active)"}, {"smiles": "CC(C(=O)NC1CCCC1)N(c1ccc(Oc2ccccc2)cc1)S(C)(=O)=O", "note": "(stereo unspecified)", "Potency": "inactive"}, {"smiles": "COc1ccc(-c2ccc(CCC(=O)O)n2NC(=O)c2ccc(C(C)(C)C)cc2)cc1", "Potency": "2.24 µM (active)"}, {"smiles": "N#Cc1cccc(CS(=O)(=O)c2nnnn2-c2cc(C(F)(F)F)cc(C(F)(F)F)c2)c1", "Potency": "inactive"}, {"smiles": "CCOC(=O)C(=Cc1ccccc1OC)C(=O)OCC", "Potency": "inactive"}, {"smiles": "COc1ccc(CNC(=O)CCCn2nc(C)c([N+](=O)[O-])c2C)cc1", "Potency": "12.6 µM (active)"}, {"smiles": "CC(Nc1oc(-c2ccccc2)nc1-c1ccccc1)c1ccccc1", "note": "(stereo unspecified)", "Potency": "inactive"}, {"smiles": "CC1=C(/C=C/C(C)=C/C=C/C(C)=C/C=C/C=C(C)/C=C/C=C(C)/C=C/C(=O)[C@]2(C)C[C@@H](O)CC2(C)C)C(C)(C)C[C@H](O)C1", "Potency": "inactive"}, {"smiles": "COCCCNC(=S)NNC(=O)C(O)(c1ccccc1)c1ccccc1", "Potency": "inactive"}, {"smiles": "CN1CCN(/N=C/c2ccc(-c3ccc([N+](=O)[O-])cc3)o2)CC1", "Potency": "inactive"}, {"smiles": "O=C(c1ccccc1)c1ccc2nc(N3CCCCC3)c3nncn3c2c1", "Potency": "12.6 µM (active)"}, {"smiles": "Cc1cnc(C(=O)OCC(=O)NCCCc2ccccc2)cn1", "Potency": "inactive"}, {"smiles": "O=C(O)c1ccc(NC(=O)c2cn(-c3ccccc3)nc2-c2ccc(Cl)cc2)cc1", "Potency": "inactive"}, {"smiles": "COC(=O)c1cc(C)sc1NC(=O)CC1Nc2ccccc2NC1=O", "note": "(stereo unspecified)", "Potency": "inactive"}, {"smiles": "COc1ccc(OC)c(S(=O)(=O)Nc2ccccc2F)c1", "Potency": "inactive"}, {"smiles": "O=C(O)c1ccc(Cl)c(S(=O)(=O)Nc2ccccc2Cl)c1", "Potency": "inactive"}, {"smiles": "Cc1ccc(NC(=O)Nc2nnc(-c3ccncc3)s2)cc1", "Potency": "inactive"}, {"smiles": "CCNC(=O)NNC(=O)C1CC(c2cccs2)=NO1", "note": "(stereo unspecified)", "Potency": "inactive"}, {"smiles": "COc1cc2c(cc1/C=C1/NC(=O)N(c3ccccc3)C1=O)OCO2", "Potency": "3.98 µM (active)"}, {"smiles": "CCCCCCCC[C@@H](O)/C=C/C=C/C=C\\[C@@H](O)CCCC(=O)O", "Potency": "inactive"}, {"smiles": "CC1(C)CC(CC(=O)O)C(=O)O1", "note": "(stereo unspecified)", "Potency": "inactive"}, {"smiles": "O=C(Nc1cccc2ncccc12)c1ccc(-c2ccc(Cl)cc2Cl)o1", "Potency": "inactive"}, {"smiles": "CCN(CCn1cccn1)C(=O)CC1C(=O)NCCN1Cc1cccc(OC)c1OC", "note": "(stereo unspecified)", "Potency": "inactive"}, {"smiles": "O=C1NCC(=O)N(Cc2ccccc2)/C1=C/c1ccccc1", "Potency": "inactive"}, {"smiles": "CCOC(=O)c1ccccc1NC(=S)N1CCC(C(N)=O)CC1", "Potency": "inactive"}, {"smiles": "CCSc1nc(C)nc2c1oc1ccccc12", "Potency": "inactive"}, {"smiles": "Cn1cccc1/C=C1\\SC(=O)N(CC(=O)Nc2ccc(F)cc2)C1=O", "Potency": "inactive"}, {"smiles": "C=CCn1c(COc2ccc(F)cc2)nnc1SCC(=O)Nc1cccc(S(N)(=O)=O)c1", "Potency": "inactive"}, {"smiles": "CC(=O)Oc1cccc(N2C(=O)C3CC=C(Cl)CC3C2=O)c1", "note": "(stereo unspecified)", "Potency": "inactive"}, {"smiles": "O=[N+]([O-])/C(N=Nc1ccccc1)=N\\Nc1ccccc1", "Potency": "14.1 µM (active)"}, {"smiles": "COc1cc(/C=C/CO)cc(OC)c1O[C@@H]1O[C@H](CO)[C@@H](O)[C@H](O)[C@H]1O", "Potency": "inactive"}, {"smiles": "CCOc1ccc(Nc2nc(Cc3nnc(SCC(=O)NC4CCCC4)n3C)cs2)cc1", "Potency": "inactive"}, {"smiles": "O=C(Nc1ccncc1)c1ccccc1[N+](=O)[O-]", "Potency": "inactive"}, {"smiles": "Cc1ccc(NC(=O)Nc2ccccc2)c(Br)c1", "Potency": "inactive"}, {"smiles": "CCOC(=O)c1ccc(N2C(=O)CC(Sc3nc(O)c(CC)c(=O)[nH]3)C2=O)cc1", "note": "(stereo unspecified)", "Potency": "10 µM (active)"}, {"smiles": "CCCN(CC(=O)Nc1ccc(OC)c(OC)c1)CC(=O)Nc1ccc(F)c(F)c1F", "Potency": "inactive"}, {"smiles": "O=C(NCc1ccccc1Cl)c1csc2c1CCCCC2", "Potency": "inactive"}, {"smiles": "CN1CCN(S(=O)(=O)c2cccc(C(=O)O)c2)CC1", "Potency": "inactive"}, {"smiles": "CC(=O)Nc1ccc(OCC(=O)NCc2ccc(C)cc2)cc1", "Potency": "inactive"}, {"smiles": "CCOC(=O)c1ccc(CS(=O)c2ccc(Cl)cc2)o1", "note": "(stereo unspecified)", "Potency": "2.82 µM (active)"}, {"smiles": "O=C(CSc1nc2ccc(Nc3nc(N4CCOCC4)nc(N4CCOCC4)n3)cc2s1)NCc1ccco1", "Potency": "inactive"}, {"smiles": "CCN(CC)S(=O)(=O)c1ccc(N(C)CCc2ccc(OC)c(OC)c2)nc1", "Potency": "inactive"}, {"smiles": "O=C(COC(=O)[C@H](Cc1ccccc1)NC(=O)c1cccs1)Nc1cc(F)ccc1F", "Potency": "14.1 µM (active)"}, {"smiles": "Cc1ccc(-c2noc(CC(c3ccccc3)c3ccccc3)n2)cc1", "Potency": "inactive"}, {"smiles": "CC(C)C(=O)Nc1c(O)c2ccccc2[nH]c1=O", "Potency": "inactive"}, {"smiles": "COc1cccc(OC)c1CN(C)C(=O)c1cnccc1C(F)(F)F", "Potency": "inactive"}, {"smiles": "Cn1c(CCC(=O)Nc2ccccc2F)nnc1SCC(=O)Nc1ccccc1Cl", "Potency": "inactive"}, {"smiles": "O=c1c2ccccc2c(-c2ccccc2)nn1-c1ccccn1", "Potency": "inactive"}, {"smiles": "COc1ccc(N2CC(C)Cn3c2nc2c3c(=O)n(Cc3ccccc3F)c(=O)n2C)c(OC)c1", "note": "(stereo unspecified)", "Potency": "17.8 µM (active)"}, {"smiles": "CNC(=S)N/N=C/c1cn(Cc2ccc(C)cc2)c2ccccc12", "Potency": "inactive"}, {"smiles": "OC(COc1ccc(CN2CCSCC2)cc1)CN1CCCCC1", "note": "(stereo unspecified)", "Potency": "inactive"}, {"smiles": "O=C1C=CC(=O)N1c1ccc(N2CCCCC2)cc1", "Potency": "0.251 µM (active)"}, {"smiles": "O=C(c1ccc(CN2CCOCC2)cc1)N1CCN(c2ccccc2F)CC1", "Potency": "inactive"}, {"smiles": "CC(=O)NC(NC(=S)Nc1c(C)n(C)n(-c2ccccc2)c1=O)C(Cl)(Cl)Cl", "note": "(stereo unspecified)", "Potency": "inactive"}, {"smiles": "CC(Oc1ccccc1)C(=O)NN1Cc2ccccc2C1=N", "note": "(stereo unspecified)", "Potency": "inactive"}, {"smiles": "O=C(CSc1nc2cc3c(cc2c(=O)n1CCC1=CCCCC1)OCO3)NCc1ccco1", "Potency": "inactive"}, {"smiles": "CC1CCN(c2ccc(S(=O)(=O)Nc3cc(C(=O)O)cc(C(=O)O)c3)cc2[N+](=O)[O-])CC1", "Potency": "inactive"}, {"smiles": "COc1cccc(/C=C2\\SC(=N)N(c3ccc(F)cc3)C2=O)c1", "Potency": "inactive"}, {"smiles": "CCOc1ccc(C2c3[nH]c4ccccc4c3CCN2Cc2cn(CC)nc2C)cc1", "note": "(stereo unspecified)", "Potency": "inactive"}, {"smiles": "CCn1nnc(NC(=O)c2c(OC)cccc2OC)n1", "Potency": "inactive"}, {"smiles": "COc1cc(CN2CC(C)CC(C)C2)cc([N+](=O)[O-])c1O", "note": "(stereo unspecified)", "Potency": "inactive"}, {"smiles": "Cc1ccc(NC(=O)N2CCC(C(=O)NCc3ccc(F)cc3)CC2)cc1", "Potency": "inactive"}, {"smiles": "COc1ccc(C(=O)N/N=c2\\oc3ccccc3cc2C(N)=O)cc1", "Potency": "inactive"}, {"smiles": "Cc1ccccc1CCN(CC(=O)NC1CCCCC1)C(=O)c1csnn1", "Potency": "inactive"}, {"smiles": "COc1ccc(NC(=O)CN(C)CC(=O)Nc2cccc(C(F)(F)F)c2)cc1", "Potency": "inactive"}, {"smiles": "COc1cc(NC(=O)CN(C)S(=O)(=O)c2ccc3nc(C)sc3c2)cc(OC)c1", "Potency": "inactive"}, {"smiles": "CN(CCc1cnn(C)c1)Cc1cn(C)nc1-c1ccccc1F", "Potency": "inactive"}, {"smiles": "CC(=O)OC1C([N+]2(C)CCCCC2)C[C@H]2C3CC[C@H]4C[C@H](OC(C)=O)C([N+]5(C)CCCCC5)CC4(C)C3CCC12C", "note": "(stereo partly specified)", "Potency": "inactive"}, {"smiles": "Cn1cc([N+](=O)[O-])c(C(=O)Nc2cnn(Cc3ccc(F)cc3)c2)n1", "Potency": "inactive"}, {"smiles": "CCn1c(=S)[nH]c2sc3c(c2c1=O)CCCCC3", "Potency": "22.4 µM (active)"}, {"smiles": "COc1ccc(CCNC(=O)c2ccc(CS(=O)(=O)c3ccc(Br)cc3)o2)cc1OC", "Potency": "inactive"}, {"smiles": "Cc1ccc(S(=O)(=O)NCCSC(C)(C)C)cc1", "Potency": "17.8 µM (active)"}, {"smiles": "COCCn1c(C)cc(C2=NNC(=Nc3ccc(F)cc3)SC2)c1C", "Potency": "10 µM (active)"}, {"smiles": "CCN(CCn1cccn1)Cc1nc(-c2ccc(C(=O)OC)cc2)no1", "Potency": "inactive"}, {"smiles": "COc1cc(/C=C/C2=CC(C)(C)NC(=S)N2)cc(OC)c1OC", "Potency": "3.98 µM (active)"}, {"smiles": "Cc1cc2nc(C)n(CCCNC(=O)Nc3ccccc3)c2cc1C", "Potency": "inactive"}, {"smiles": "COc1ccc2c(CC(=O)OCC(=O)NC(N)=O)coc2c1", "Potency": "inactive"}, {"smiles": "CCCCC(=O)Nc1ccc2c(c1)OCCO2", "Potency": "inactive"}, {"smiles": "COc1ccccc1N(CC(=O)Nc1ccc(C(F)(F)F)cc1)S(C)(=O)=O", "Potency": "inactive"}, {"smiles": "O=C1CC(c2ccccc2)CC(O)=C1C=NCCN1CCOCC1", "note": "(stereo unspecified)", "Potency": "inactive"}, {"smiles": "Cc1ccc(/C=N/NC(=O)CNC(=O)COc2ccccc2)o1", "Potency": "inactive"}, {"smiles": "O=C(CC1SC(=Nc2ccccc2)N(Cc2ccccn2)C1=O)Nc1cccc(Cl)c1", "note": "(stereo unspecified)", "Potency": "20 µM (active)"}, {"smiles": "COc1ccc(Nc2cc(C)nc(-n3nc(C)cc3C)n2)cc1", "Potency": "inactive"}, {"smiles": "O=[N+]([O-])c1ccc(N2CCSCC2)cc1O", "Potency": "inactive"}, {"smiles": "CSc1nnc(-c2ccc(C(F)(F)F)cn2)o1", "Potency": "inactive"}, {"smiles": "CCCSc1ncccc1C(=O)O", "Potency": "inactive"}, {"smiles": "CN(C)CCn1c(=S)[nH]c2ccc(Cl)cc2c1=O", "Potency": "inactive"}, {"smiles": "NCCCC[C@@H]1NC(=O)[C@H](CCC(=O)O)NC(=O)c2cc([N+](=O)[O-])cc(I)c2NCC[C@@H](C(N)=O)NC1=O", "Potency": "inactive"}, {"smiles": "CN1CC(c2ccccc2)C2(COc3ccccc3C2=O)C12C(=O)Nc1ccccc12", "note": "(stereo unspecified)", "Potency": "7.94 µM (active)"}, {"smiles": "NC(=O)Cc1ccc2sc(-c3ccccc3)nc2c1", "Potency": "inactive"}, {"smiles": "COc1ccc(C)cc1-n1nnnc1SCc1nc2ccccc2c(=O)[nH]1", "Potency": "39.8 µM (active)"}, {"smiles": "CCCCC(=O)NNC(=S)NC(=O)C(c1ccccc1)c1ccccc1", "Potency": "inactive"}, {"smiles": "COc1ccccc1C(=O)CSc1cccc[n+]1[O-]", "Potency": "14.1 µM (active)"}, {"smiles": "CC(CCO)Nc1nc2c([nH]1)c(=O)n(C)c(=O)n2C", "note": "(stereo unspecified)", "Potency": "inactive"}]}]}
